Laboratory results: the supplement of paper PMC4894684
Counter-ions that a name gives are not always drawn. ± gives the standard deviation of the averaged measurements.

test system: Toxoplasma gondii RH (in HFF); test: parasite growth relative to the screen mean (all compounds = 100%); higher = less inhibition of parasite growth; settings: 5 µM; 72 h; oxygen 21 %
Summary of the method: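 Library compounds (10 mM DMSO stocks) were pin-transferred to 5 µM final onto confluent human foreskin fibroblasts in 96-well plates, then infected within 2 h with RH β-Gal–GFP Toxoplasma (MOI 1:5) and grown 72 h at 21% O2. Parasite number came from a CPRG β-Gal assay against in-plate standard curves. Growth is expressed relative to the screen mean (all compounds = 100%), averaged over two screens. Uninfected host-cell viability was checked by CellTiter-Blue.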

For `NS(=O)(=O)Cc1noc2ccccc12` [Zonisamide], which parasite growth is on record?
The parasite growth was 131 ± 2.2%.

`N=C(N)N/N=C/c1c(Cl)cccc1Cl` [Guanabenz acetate] was tested. Which parasite growth did it give?
The parasite growth was 99.52 ± 0.3%.

For `Cc1cc(C)c(/C=C2\C(=O)Nc3ccccc32)[nH]1`, which parasite growth is on record?
Its parasite growth is 198 ± 12%.

With `Cn1cc(C2=C(c3cn(CCCSC(=N)N)c4ccccc34)C(=O)NC2=O)c2ccccc21` [Ro 31-8220 mesylate] as the molecule, how does the parasite growth read?
Its parasite growth is < 0%.

How did the parasite growth turn out when `CNCCCCOc1ccccc1Cc1ccccc1` [Bifemelane hydrochloride] was run?
Its parasite growth is 43.6 ± 3.2%.

`CC[C@H](C)C(=O)O[C@H]1C[C@@H](C)C=C2C=C[C@H](C)[C@H](CC[C@@H]3C[C@@H](O)CC(=O)O3)[C@H]21` [Lovastatin] was tested. Which parasite growth did it give?
Its parasite growth is 128 ± 17%.

Which parasite growth does the source give for `C=C1C(=O)O[C@@H]2/C=C(\C)CC/C=C(\C)CC[C@@H]12` [Costunolide] here?
The parasite growth was 30.7 ± 25%.

How did the parasite growth turn out when `COc1cc(COc2cc(N)c(Cl)cc2C(=O)CCC2CCN(CCNS(C)(=O)=O)CC2)cc(OC)c1` was run?
Its parasite growth is 28.1 ± 16%.

How did the parasite growth turn out when `O=C(NCC1CCCCN1)c1cc(OCC(F)(F)F)ccc1OCC(F)(F)F` (centres undefined) [Flecainide acetate] was run?
The parasite growth was 130 ± 7.9%.

Which parasite growth does the source give for `CCc1cc(Cl)c(OC)c(C(=O)NC[C@@H]2CCCN2CC)c1O` [Eticlopride hydrochloride] here?
The parasite growth was 106 ± 11%.

`Clc1cccc(Cl)c1NC1=NCCN1` [Clonidine hydrochloride] was tested. Which parasite growth did it give?
Its parasite growth is 153 ± 28%.

`COc1ccccc1N1CCN(CC(O)COc2cccc3ccccc23)CC1` (centres undefined) [Naftopidil hydrochloride] was tested. Which parasite growth did it give?
The parasite growth was 118.7 ± 0.3%.

`c1ccc2nc(C3=NCCN3)cnc2c1` [BU 239 hydrochloride] was tested. Which parasite growth did it give?
Its parasite growth is 102 ± 22%.

For `CCN(CC)CCCC(C)Nc1nc(C)cc(Nc2ccc3nc(C)cc(N)c3c2)n1` (centres undefined), which parasite growth is on record?
The parasite growth was 127 ± 2.7%.

Which parasite growth does the source give for `CC(C)C1C2CCC(C2)C1N` (centres undefined) here?
The parasite growth was 118 ± 6.6%.

Which parasite growth does the source give for `CC(C)NCC(O)c1ccc2ccccc2c1` (centres undefined) [Pronethalol hydrochloride] here?
The parasite growth was 117 ± 28%.

How did the parasite growth turn out when `CCCCCCCCCCCC1=C(O)C(=O)C=C(O)C1=O` [Embelin] was run?
Its parasite growth is 122 ± 4.3%.

For `CC(C)NCC(O)c1ccc(O)c(O)c1` (centres undefined) [Isoproterenol hydrochloride], which parasite growth is on record?
The parasite growth was 172 ± 14%.

With `O=c1c(-c2ccc(O)cc2)coc2cc(O)cc(O)c12` [Genistein] as the molecule, how does the parasite growth read?
The parasite growth was 148 ± 28%.

For `NC(=O)CNCCC(c1ccccc1)c1ccccc1` [N20C hydrochloride], which parasite growth is on record?
The parasite growth was 71.4 ± 14%.

Which parasite growth does the source give for `O=C1c2ccccc2S(=O)(=O)N1CCCCN1CCN(c2ncccn2)CC1` [Ipsapirone] here?
The parasite growth was 160 ± 46%.

How did the parasite growth turn out when `CCN1CCC[C@H]1CNC(=O)c1cc(S(N)(=O)=O)ccc1OC` [(S)-(-)-Sulpiride] was run?
The parasite growth was 93.2 ± 3.8%.

How did the parasite growth turn out when `Cc1cccc(C#Cc2ccccc2)n1` [MPEP hydrochloride] was run?
The parasite growth was 101 ± 37%.

`Cc1oncc1C(=O)Nc1ccc(C(F)(F)F)cc1` [Leflunomide] was tested. Which parasite growth did it give?
The parasite growth was 106 ± 61%.

For `CCCCc1nc2ccn(Cc3cccs3)c(=O)c2n1Cc1ccc(-c2ccccc2-c2nn[nH]n2)cc1`, which parasite growth is on record?
Its parasite growth is 104 ± 12%.

With `COc1ccc2[nH]cc(CCNC(C)=O)c2c1` [Melatonin] as the molecule, how does the parasite growth read?
The parasite growth was 84.8 ± 3.7%.

`NCCCCCc1c[nH]cn1` [Impentamine dihydrobromide] was tested. Which parasite growth did it give?
The parasite growth was 132 ± 7.9%.

Which parasite growth does the source give for `O=C(NCCO[N+](=O)[O-])c1cccnc1` [Nicorandil] here?
Its parasite growth is 109 ± 12%.

Which parasite growth does the source give for `CC(C(O)c1ccc(O)cc1)N1CCC(Cc2ccccc2)CC1` (centres undefined) [Ifenprodil hemitartrate] here?
Its parasite growth is 116 ± 4.3%.

For `CC(=N)NCCCC[C@H](N)C(=O)O` [L-NIL hydrochloride], which parasite growth is on record?
Its parasite growth is 130 ± 15%.

How did the parasite growth turn out when `Cc1ccc(Sc2cncc3sc(C(N)=O)cc23)cc1` was run?
The parasite growth was 148 ± 2.4%.

For `OCC1OC(n2cnc3c(NC4CCCC4)nc(Cl)nc32)C(O)C1O` (centres undefined) [2-Chloro-N6-cyclopentyladenosine], which parasite growth is on record?
Its parasite growth is 138 ± 11%.

How did the parasite growth turn out when `CCN1CCC[C@H]1CNC(=O)c1c(OC)ccc(Br)c1OC` [Remoxipride hydrochloride] was run?
The parasite growth was 113 ± 3.8%.

How did the parasite growth turn out when `CCS(=O)(=O)N(C)[C@H]1c2cc(C#N)ccc2OC(C)(C)[C@@H]1O` [(-)-[3R,4S]-Chromanol 293B] was run?
Its parasite growth is 121 ± 9.2%.

For `Nc1cc(N2CCCCC2)nc(N)[n+]1[O-]` [Minoxidil], which parasite growth is on record?
Its parasite growth is 111 ± 13%.

`COc1cc(N)c(Cl)cc1C(=O)NC1CCN(CCCOc2ccc(F)cc2)CC1OC` (centres undefined) [Cisapride] was tested. Which parasite growth did it give?
The parasite growth was 20.8 ± 7.1%.

For `COc1cc(-c2ccc(=O)[nH]n2)ccc1OC(F)F` [Zardaverine], which parasite growth is on record?
Its parasite growth is 103 ± 8.7%.

How did the parasite growth turn out when `O=C(O)Cc1nn(Cc2ccc(Br)cc2F)c(=O)c2ccccc12` [Statil] was run?
The parasite growth was 91.7 ± 26%.

How did the parasite growth turn out when `O=C(OCCN1CCOCC1)C1(c2ccccc2)CCCCC1` [PRE-084 hydrochloride] was run?
Its parasite growth is 99.6 ± 19%.
